Here are results for 29 molecules from PubChem BioAssay (NCATS).

The nature of test [1]: Quantitative High-Throughput drug screen in 47 multiple myeloma cell lines against the NCATS MIPE library collection: VP6_DJ cell viability assay (AID 1919867). Also: nearly all actives have a fitted effect of over 40% in size. Also: potency is read from the fitted curve at half-maximal effect. The procedure, abridged:
(§1)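 MIPE 4.0 approved/investigational drugs; 500 cells/well; 48 h 37 °C humidified 5% CO2; CTG luminescence readout; DMSO = 100%, media = 0% viability.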

Test [2] can be described thus: Quantitative High-Throughput drug screen in 47 multiple myeloma cell lines against the NCATS MIPE library collection: PCM6_Riken cell viability assay (AID 1919870). Also: nearly all actives have a fitted effect of over 30% in size. Also: potency is read from the fitted curve at half-maximal effect. The procedure, abridged:
as §1

The nature of test [3]: Quantitative High-Throughput drug screen in 47 multiple myeloma cell lines against the NCATS MIPE library collection: RPMI8226_ATCC cell viability assay (AID 1919871). Also: nearly all actives have a fitted effect of over 30% in size. Also: potency is read from the fitted curve at half-maximal effect. Put shortly: as §1
Test [4] is described as follows: Quantitative High-Throughput drug screen in 47 multiple myeloma cell lines against the NCATS MIPE library collection: OPM2_DSMZ cell viability assay (AID 1919872). Also: nearly all actives have a fitted effect of over 30% in size. Also: potency is read from the fitted curve at half-maximal effect. The procedure, abridged:
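Viability readout: CellTiter-Glo luminescence following 5 min room-temperature incubation with reagent. Prior exposure: 48 h, 37C, humidified 5% CO2, 500 cells per well.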

Test [5] in a line: Quantitative High-Throughput drug screen in 47 multiple myeloma cell lines against the NCATS MIPE library collection: KMS11_JCRBsus cell viability assay (AID 1919873). Also: nearly all actives have a fitted effect of over 50% in size. Also: potency is read from the fitted curve at half-maximal effect. Put shortly: as §1
Test [6] can be described thus: Quantitative High-Throughput drug screen in 47 multiple myeloma cell lines against the NCATS MIPE library collection: KMS28BM_JCRB cell viability assay (AID 1919874). Also: nearly all actives have a fitted effect of over 35% in size. Also: potency is read from the fitted curve at half-maximal effect. Put shortly: as §1
A short description of test [7]: Quantitative High-Throughput drug screen in 47 multiple myeloma cell lines against the NCATS MIPE library collection: PE2_PLB cell viability assay (AID 1919869). Also: potency is read from the fitted curve at half-maximal effect; nearly all actives have a fitted effect of over 35% in size. Put shortly: as §1
For test [8], the target named is Cytochrome P450 2D6 (Homo sapiens) (UniProt P10635). The test can be described thus: qHTS for inhibitors of CYP2D6 against the NCATS DSHEA and TCM libraries (AID 1919972). The procedure, abridged: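 Luminescent P450-Glo read-out of CYP2D6 turnover of a luciferin substrate after NADPH-driven reaction of 30-45 min at room temperature. Compounds were first preincubated 15 min with enzyme at titrated concentrations; quinidine was the intraplate control.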
Chain of Cytochrome P450 2D6 (Homo sapiens) (P10635 whole entry, looked up): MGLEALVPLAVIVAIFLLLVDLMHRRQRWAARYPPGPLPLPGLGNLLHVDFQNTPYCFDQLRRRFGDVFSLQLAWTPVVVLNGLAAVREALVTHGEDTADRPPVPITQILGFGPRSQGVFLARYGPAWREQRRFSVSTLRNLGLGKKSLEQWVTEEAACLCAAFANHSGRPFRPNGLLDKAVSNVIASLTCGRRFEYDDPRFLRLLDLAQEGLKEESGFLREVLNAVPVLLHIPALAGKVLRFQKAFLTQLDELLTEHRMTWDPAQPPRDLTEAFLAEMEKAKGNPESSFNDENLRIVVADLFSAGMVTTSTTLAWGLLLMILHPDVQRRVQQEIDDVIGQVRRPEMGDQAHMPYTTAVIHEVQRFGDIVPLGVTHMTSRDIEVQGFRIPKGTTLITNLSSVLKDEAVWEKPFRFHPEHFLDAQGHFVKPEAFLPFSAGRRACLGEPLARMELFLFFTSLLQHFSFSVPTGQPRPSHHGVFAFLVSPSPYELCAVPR
Background: qHTS replaces the single test concentration by a dilution series.

Inconclusive results are not listed. The source made the active and inactive calls. Calls follow the shape of the dose curve; as a rule, active = well fitted curve in the direction sought with a large enough effect; inconclusive = small, poorly fitted or top-dose-only effect, or another doubt; inactive = no such curve, though single readings can be large; an effect the other way counts as inactive or inconclusive.

With `COc1cc(C=CC(=O)O)ccc1O`, the Potency entry in test [1], in test [2], in test [3], in test [4], in test [5] and in test [6] was “inactive” in each case.
As for `CC(C)CN(C[C@H](O)[C@H](Cc1ccccc1)NC(=O)O[C@H]1CCOC1)S(=O)(=O)c1ccc(N)cc1`, the Potency in test [1] was 20.9 µM (active); in test [2] it was 13.2 µM (active); in test [4], 18.7 µM (active). Further, in test [3], the Potency result was “inactive”.
Regarding `CCc1cccc(CC)c1NC(=O)N1Cc2[nH]nc(NC(=O)c3ccc(N4CCN(C)CC4)cc3)c2C1`, the Potency in test [1] is 5.9 µM (active); in test [7], 20.9 µM (active); in test [3], 18.7 µM (active); in test [5] it was 1.05 µM (active); in test [6] it was 1.18 µM (active).
On to `Cc1cc(CS(=O)(=O)c2ccccc2)cc(OCc2ccc(CN3CCC[C@H]3CO)cc2)c1`, for which the Potency in test [1] is 0.296 µM (active). The Potency result in test [4] and in test [6] was “inactive” in each case.
With `COc1ccc2cc1Oc1ccc(cc1)C[C@H]1c3cc(c(OC)cc3CCN1C)Oc1c(OC)c(OC)cc3c1[C@H](C2)N(C)CC3`, the figures for the Potency in test [1], in test [3] and in test [5] were 11.8 µM (active), 6.62 µM (active) and 14.8 µM (active), respectively. In test [4], the Potency result is “inactive”.
On to `Cn1cc(-c2ccc3nnc(Sc4ccc5ncccc5c4)n3n2)cn1`, for which the Potency in test [1] was 18.7 µM (active). Moreover, the Potency result in test [4], in test [5] and in test [6] was “inactive” throughout.
As for `CN1C(=O)C[C@H](C(=O)N[C@@H](Cc2cnc[nH]2)C(=O)N2CCC[C@@H]2C(N)=O)NC1=O`, the Potency in test [1] was 10.5 µM (active); in test [6] it was 8.33 µM (active). The Potency result in test [3] was “inactive”.
Turning to `CCNC(=O)Nc1ccc(Oc2ncnc(N)c2C=NOC)cc1Cl`, the Potency was 3.72 µM (active) in test [1], 18.7 µM (active) in test [3] and 9.35 µM (active) in test [5].
On to `Fc1ccc(CNc2ncnc3ccc(F)cc23)cc1`, for which the Potency in test [1] was 5.9 µM (active); in test [3], 5.26 µM (active); in test [4], 2.96 µM (active); in test [5], 10.5 µM (active).
As to `Clc1ccc(COC(Cn2ccnc2)c2ccc(Cl)cc2Cl)c(Cl)c1` (stereo not given), the Potency is 18.7 µM (active) in test [1], 20.9 µM (active) in test [2], 23.5 µM (active) in test [5] and 20.9 µM (active) in test [6].
As for `OCCn1cc(-c2ccc3c(c2)CCC3=NO)c(-c2ccncc2)n1`, the Potency in test [1] was 16.6 µM (active). Moreover, the Potency result in test [3] and in test [4] was “inactive” throughout.
Take `CN(C)c1ccccc1CN1CCCN(Cc2ccccc2N(C)C)C1c1ccncc1`: in test [1], the Potency is 18.7 µM (active). The Potency entry in test [6] is “inactive”.
As to `CCC(c1ccc(O)cc1)C(CC)c1ccc(O)cc1` (stereo not given), the Potency entry in test [1], in test [3] and in test [4] was “inactive” in each case.
Regarding `CC(C)n1c(C=C[C@H](O)C[C@H](O)CC(=O)O)c(-c2ccc(F)cc2)c2ccccc21`, the Potency is 16.6 µM (active) in test [1], 18.7 µM (active) in test [3] and 8.33 µM (active) in test [5].
On to `Cc1ccccc1C(C(=O)NC1CCCCC1)N(C(=O)CNc1ccc(C#N)cc1)c1cccc(F)c1` (stereo not given), for which the Potency result in test [1] and in test [4] was “inactive” each time. For the same molecule, the Potency in test [3] is 23.5 µM (active).
For `Cc1cc(C(C)Nc2ccccc2)c2nc(N3CCOCC3)cc(=O)n2c1` (stereo not given), in test [1], the Potency is 3.32 µM (active). For the same molecule, the Potency entry in test [3] and in test [4] was “inactive” throughout.
Take `COc1cc([C@H]2Oc3cc([C@H]4Oc5cc(O)cc(O)c5C(=O)[C@H]4O)ccc3O[C@H]2CO)ccc1O`: the figures for the Potency in test [1], in test [5] and in test [6] were 11.8 µM (active), 7.43 µM (active) and 10.5 µM (active), respectively.
Regarding `COc1cc(CNC(=O)CCCCC=CC(C)C)ccc1O`, the Potency entry in test [1], in test [2], in test [4], in test [5] and in test [6] was “inactive” each time.
As to `C#C[C@]1(O)CC[C@H]2[C@H]3CCc4cc(OC)ccc4[C@H]3CC[C@@]21C`, the Potency in test [1] is 16.6 µM (active). The Potency entry in test [4] is “inactive”.
In the case of `COc1cc(Nc2nc3ccccc3nc2NS(=O)(=O)c2ccc(NC(=O)c3ccc(C)c(OC)c3)cc2)cc(OC)c1`, the figures for the Potency in test [1] and in test [2] were 5.9 µM (active) and 2.35 µM (active), respectively. In addition, the Potency result in test [6] is “inactive”.
On to `COc1nccc(-c2c(-c3ccc(F)cc3)ncn2C2CCNCC2)n1`, for which the Potency is 1.18 µM (active) in test [1] and 0.469 µM (active) in test [6]. For the same molecule, in test [4], the Potency entry was “inactive”.
Take `CCCCC(C=O)NC(=O)C(CC(C)C)NC(=O)OCc1ccccc1` (stereo not given): the Potency result in test [1] was “inactive”. Further, the Potency in test [4] was 14.8 µM (active).
As to `O=C(O)C1=CO[C@@H](O[C@@H]2O[C@H](CO)[C@H](O)[C@H](O)[C@H]2O)[C@@H]2C(CO)=CC[C@H]12`, the Potency entry in test [1], in test [4], in test [5] and in test [6] was “inactive” throughout. For the same molecule, the Potency in test [3] was 4.18 µM (active).
As to `O=C1C(CCC(O)c2ccc(F)cc2)C(c2ccc(O)cc2)N1c1ccc(F)cc1` (stereo not given), the Potency in test [1] is 3.32 µM (active). The Potency result in test [3], in test [4], in test [5] and in test [6] was “inactive” in each case.
As to `COc1ccc2c(c1)c(C1=C(c3c[nH]c4ccccc34)C(=O)NC1=O)cn2CCCN(C)C`, the Potency was 20.9 µM (active) in test [1] and 23.5 µM (active) in test [5].
`O=c1cc(-c2ccc(O)c(O)c2)oc2cc(O)cc(O)c12`: the Potency in test [1] is 11.8 µM (active). The Potency result in test [2], in test [3], in test [5] and in test [6] was “inactive” in each case. In test [8], the molecule was classed as inactive.
Consider `CCN1CCN(c2ccc(Nc3cc(N(C)C(=O)Nc4c(Cl)c(OC)cc(OC)c4Cl)ncn3)cc2)CC1`, for which the Potency in test [1] was 23.5 µM (active); in test [4], 0.209 µM (active). In addition, the Potency result in test [3] and in test [5] was “inactive” throughout.
`O=C(CCCN1CCN(c2ccc(F)cc2)CC1)NC1c2ccccc2CSc2ccccc21` (stereo not given): the Potency is 7.43 µM (active) in test [1], 14.8 µM (active) in test [2], 10.5 µM (active) in test [5] and 11.8 µM (active) in test [6].
For `C[C@@H]1CC=CC=CC=CC=C[C@@H](O[C@@H]2O[C@H](C)[C@@H](O)[C@H](N)[C@H]2O)C[C@@H]2O[C@](O)(C[C@@H](O)C[C@@H]3O[C@@H]3C=CC(=O)O1)C[C@H](O)[C@@H]2C(=O)O`, the Potency in test [1] was 10.5 µM (active); in test [2], 16.6 µM (active); in test [5] it was 16.6 µM (active); in test [6], 20.9 µM (active).
